# Measurements as given in PubChem BioAssay AID504660 (National Center for Advancing Translational Sciences (NCATS), 2011).
# The whole screen tested about 360,000 compounds, of which about 3,700 (1%) were called active. No stated cut-off is given here; in the data, active means activation above about 30%; inactive means the rest. The sample as a whole holds a higher share of actives than the screen did.
# Biological target: D(1A) dopamine receptor (Homo sapiens) (UniProt P21728)
# Test: Allosteric Agonists of the Human D1 Dopamine Receptor: qHTS; further: 0% is about no effect
# Conditions: HEK293 T-REx D1 cells, calcium flux, agonist mode; at 2 µM; hits give high values
# How it was run: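 Tetracycline-induced HEK293 TREx D1 cells, force-coupled to calcium signalling, were dye-loaded with a no-wash calcium kit. Compound was pin-added after a 10 s baseline. Fluorescence was read kinetically at 1 cycle/s for 180 s, with calcium rises flagged as agonism.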
# Chain of D(1A) dopamine receptor (Homo sapiens) (P21728 whole entry, looked up): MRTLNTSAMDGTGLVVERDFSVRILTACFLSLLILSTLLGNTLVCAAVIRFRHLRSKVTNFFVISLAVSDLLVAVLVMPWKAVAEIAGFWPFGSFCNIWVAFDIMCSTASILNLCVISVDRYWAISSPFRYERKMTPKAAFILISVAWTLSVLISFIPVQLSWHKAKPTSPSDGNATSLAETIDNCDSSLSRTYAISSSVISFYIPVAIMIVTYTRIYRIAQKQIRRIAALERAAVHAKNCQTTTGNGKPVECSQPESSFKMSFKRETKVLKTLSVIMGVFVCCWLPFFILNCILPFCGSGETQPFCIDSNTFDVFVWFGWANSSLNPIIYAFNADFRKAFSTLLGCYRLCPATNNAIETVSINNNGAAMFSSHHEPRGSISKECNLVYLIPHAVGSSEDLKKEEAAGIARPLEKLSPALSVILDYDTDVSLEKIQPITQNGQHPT
row,SMILES,activation
1,O=C(CCOc1ccccc1)N(Cc1cccnc1)c1nc2ccc(Cl)cc2s1,2.39% (inactive)
2,CC(O)CNCCOc1cccc(Oc2ccccc2)c1 (configuration not stated),4.04% (inactive)
3,Cc1c(Nc2cc(N3CCCC(C)C3)c3nonc3c2[N+](=O)[O-])c(=O)n(-c2ccccc2)n1C (configuration not stated),-0.0536% (inactive)
4,COc1cccc(-n2ccn(CC(=O)NCc3ccc(C)cc3)c(=O)c2=O)c1,14.3% (inactive)
5,O=S(=O)(NCCc1nnc2ccc(SCc3ccc(Cl)cc3Cl)nn12)c1ccccc1,1.47% (inactive)
6,COc1cccc(C(=O)NC2CCN(C#N)CC2)c1,0.293% (inactive)
7,CC(NC(=O)c1cc(-c2ccccc2)on1)c1ccccc1 (configuration not stated),94.3% (active)
8,Cc1ccc(NC(=O)Cn2c(=O)n(-c3ccccc3)c(=O)c3c4c(sc32)CCCC4)cc1,4.64% (inactive)
9,Cc1c(NC(=S)NCc2ccc(F)cc2)cccc1[N+](=O)[O-],31.7% (active)
10,Cc1cc(C)nc(NC(=O)Nc2ccccc2C(F)(F)F)n1,7.87% (inactive)
11,O=C(Cn1nc(Cc2cccnc2)c2ccccc2c1=O)NCC1COc2ccccc2O1 (configuration not stated),0.536% (inactive)
12,Cc1ccc(-c2nc3cccc(C)n3c2Nc2ccc3c(c2)OCCO3)cc1,-0.166% (inactive)
13,COc1ccc(NC(=O)CN2CCCN(Cc3ccccc3)S2(=O)=O)cc1,-2.31% (inactive)
14,CCOc1ccc(Br)cc1CSC(=N)N,21.9% (inactive)
15,O=C(COc1ccc(NC(=O)c2ccccc2[N+](=O)[O-])cc1)c1ccc(F)cc1,3.67% (inactive)
16,Cc1c(-c2nsc(NC(=O)c3cccc(Cl)c3)n2)nnn1-c1ccccc1C(F)(F)F,6.51% (inactive)
17,CCCCN(CCCNC(=O)c1cc(Nc2ccccc2OC)nc2ccccc12)c1ccccc1,0.606% (inactive)
18,O=C(COC(=O)Cc1ccccc1F)NCCc1ccccc1,2.43% (inactive)
19,COc1cccc(CNc2nccn(-c3ccc(OC)c(OC)c3)c2=O)c1,1.78% (inactive)

row,SMILES,activation
1,CC1CCN(S(=O)(=O)c2ccc3c(c2)N(CC(=O)NCCc2ccccc2)C(=O)CO3)CC1,1.33% (inactive)
2,c1cnc(NC2C3CC4CC(C3)CC2C4)nc1 (configuration not stated),7% (inactive)
3,CC(=O)OC1=C(C(C)=O)N(Cc2ccccc2)S(=O)(=O)c2ccccc21,-0.292% (inactive)
4,CCCOc1ccc(-c2cccc(NS(=O)(=O)c3ccccc3)c2)nn1,-0.134% (inactive)
5,COC(=O)c1ccccc1NC(=O)c1ccc(C#N)cc1,1.68% (inactive)
6,CCN(CC)c1ccc2cc(C(N)=O)/c(=N\NC(=O)c3ccncc3)oc2c1,68.8% (active)
7,Cc1c2cnn(-c3ccccc3)c(=O)c2c(C)n1C(C)C(=O)Nc1ccc(Br)cc1F (configuration not stated),34.5% (active)
8,CC(C)Cc1cc(C(=O)Nc2cc(Br)ccc2O)no1,-1.17% (inactive)
9,O=S(=O)(c1ccc(OCC(O)CN2CCN(c3ccccc3Cl)CC2)cc1)N1CCOCC1 (configuration not stated),105% (active)
10,COc1ccc(C(=O)NCCCN2CCOCC2)cc1Br,5.3% (inactive)
11,CSC1=NCCN1C(=O)Cc1cccc2ccccc12,1.65% (inactive)
12,COc1ccc(-n2ccnc(NCCc3ccc(Cl)cc3)c2=O)cc1OC,1.51% (inactive)
13,O=C(Nc1ccc2nc(SCC(=O)N3CCCc4ccccc43)sc2c1)c1ccc(F)cc1,5.54% (inactive)
14,CCc1ccc(-c2nn(-c3ccccc3C)cc2C(=O)N2CCN(C3CCS(=O)(=O)C3)CC2)cc1 (configuration not stated),1.59% (inactive)
15,CCOC(=O)CC1COCCN1C(=O)c1cc(COc2ccc(F)c(F)c2)on1 (configuration not stated),43.4% (active)
16,CCCN(CCC)S(=O)(=O)c1ccc(C(=O)NNC(=O)c2cc(OC)c(OC)c(OC)c2)cc1,6.23% (inactive)
17,Cc1onc(-c2ccccc2)c1C(=O)NNC(=S)NC(=O)c1ccc(F)cc1,61.1% (active)
18,CCOc1cccc2cc(-c3cn4c(n3)sc3cc(C)ccc34)c(=O)oc12,0.779% (inactive)
19,Cc1ccc(NC(=O)Cc2ccc(NC(=O)N3CCCCc4ccccc43)cc2)cc1,4.12% (inactive)

row,SMILES,activation
1,O=C(NCCc1ccc(Cl)cc1)c1ccc2c(c1)N(Cc1ccc(F)cc1)C(=O)CS2,-1.03% (inactive)
2,O=S(=O)(c1ccc(Cl)cc1)c1nnn2c1nc(NC1CCCC1)c1sccc12,-0.225% (inactive)
3,COc1ccccc1C(=O)OCc1cc(=O)n2nc(-c3cccs3)sc2n1,0.554% (inactive)
4,O=C(NC1CCN(Cc2ccccc2)CC1)c1cc(Br)c(Br)[nH]1,7.63% (inactive)
5,NC(=O)c1ccc(NC(=O)COC(=O)c2c3c(nc4ccccc24)/C(=C\c2ccc4c(c2)OCO4)CCC3)cc1,51.7% (active)
6,CCOc1ccc(-c2cc(C)n3nc(C(=O)Nc4ccc(C)c(C)c4)cc3n2)cc1,0.877% (inactive)
7,CCOc1cccc(CC(=O)N2CCc3c([nH]c4ccccc34)C2c2ccc(F)cc2)c1OCC (configuration not stated),2.49% (inactive)
8,COc1ccc(CN2CCN(Cc3ccc(OC)c(OC)c3OC)CC2)cc1,1.73% (inactive)
9,CCOc1ccc(Cn2nnc(C(=O)Nc3ccc(OC)cc3OC)c2N)cc1,6.39% (inactive)
10,CCOC(=O)C1CCN(S(=O)(=O)c2c(C)noc2C)CC1,0.879% (inactive)
11,C/C(=N\NC(N)=S)c1ccncc1,0.713% (inactive)
12,COC(=O)C[n+]1cccc2ccccc21,87.9% (active)
13,N#C/C(=C\c1ccccc1F)c1nc2ccccc2c(=O)[nH]1,6.41% (inactive)
14,CCn1c2ccccc2c2nnc(N3CCN(c4cc(C)ccc4C)CC3)nc21,-0.584% (inactive)
15,Cn1c(=O)c(=O)n(C)c2cc(NC(=O)c3ccccc3Br)ccc21,0.667% (inactive)
16,CCn1cc(CN2CCC(C(=O)Nc3cccc(-c4cccc(Cl)c4)c3)CC2)cn1,10.6% (inactive)
17,COc1ccc(C(=O)C2CCCN(S(=O)(=O)c3cccc(C)c3)C2)c(C)c1 (configuration not stated),12.7% (inactive)
18,CCOc1cc(/C=C(\C#N)c2nc(-c3cccs3)c(NC(C)=O)s2)ccc1O,115% (active)
19,CC(C)CCn1cnc2c1c(=O)n(CC(=O)NC(N)=O)c(=O)n2Cc1ccccc1,1.24% (inactive)
